{"source": "PubChem BioAssay (EPA / NIEHS)", "note": "Results filed as inconclusive are left out. The source made the active and inactive calls. Rule for the calls: active = hit-call score of the fitted dose curve at least 0.9, where 1 is the maximum; inconclusive = response in the unintended direction; inactive = score below 0.9."}
{"read-out": "xenobiotic metabolism (CYP2C9), CYP2C9 (gene 1559)", "experiment": "CLD_CYP2C9_6hr: CellzDirect (CLD) Gene Expression Assay for xenobiotic metabolism (CYP2C9) at 6 hours (AID 2283664)", "protocol": "CLD_6hr is a cell-based, multiplexed-readout assay that uses hepatocyte, a human liver primary cell, with measurements taken at 6 hours after chemical dosing in a 96-well plate.CLD_CYP2C9_6hr is one of 16 assay component(s) measured or calculated from the CLD_6hr assay. It is designed to make measurements of mRNA induction, a form of inducible reporter, as detected with chemiluminescence signals by Quantitative Nuclease Protection Assay (qNPA) technology.Data from the assay component CLD_CYP2C9_6hr was analyzed at the endpoint, CLD_CYP2C9_6hr, in the positive analysis fitting direction relative to DMSO as the negative control and baseline of activity. Using a type of inducible reporter, gain-of-signal activity can be used to understand changes in the reporter gene as they relate to the gene CYP2C9. Furthermore, this assay endpoint can be referred to as a primary readout. To generalize the intended target to other relatable targets, this assay endpoint is annotated to the cyp intended target family, where subfamily is xenobiotic metabolism.\nHuman hepatocyte cultures were treated daily for two consecutive days with fresh dosing solutions containing appropriate concentrations of the 320 ToxCast chemicals (chemical identities were blinded to CellzDirect and other ToxCast collaborators), vehicle control (0.2% DMSO), and positive control inducers as summarized in Table 1. Due to the large number of treatment groups and chemicals examined, the ToxCast chemicals were divided into two groups (spanning two independent cultures of hepatocytes from separate donor preparations (Hu778: ToxCast plates 1 and 2; Hu776: ToxCast plates 3 and 4). Each preparation of human hepatocyte cultures was treated with respective vehicle control, medium only control, set of six positive controls/reference chemicals for the five hepatic receptor pathways, and a subset of eight of the ToxCast chemicals (indoxacarb, pyrithiobac-sodium, norflurazon, cyhalofop-butyl, methomyl, thiram, acetochlor, and propiconazole). These replicate data, coupled with internal replicates designed within the blinded ToxCast chemical library, provided additional data to evaluate interindividual differences between hepatocyte preparations and their potential impact on chemical profiles.Cell morphology and integrity were evaluated using phase-contrast microscopy as an indicator of hepatocyte cell health (Tyson & Green, 1987). Cultures for each treatment group (i.e., media, vehicle [0.2% DMSO], positive control inducers [multiple concentrations], and the ToxCast chemicals [multiple concentrations]) were observed and cell morphology was assessed relative to vehicle control cultures at each harvest time point (0, 6, 24, or 48 h). […] Images were evaluated at the conclusion of the study to assess changes in cell integrity and account for the effects of chemical exposure on uncharacteristic changes in concentration-dependent gene expression profiles. The results from these determinations of apparent cytotoxicity were annotated (yes/no) alongside the corresponding qNPA data for reference.At the conclusion of each treatment period, hepatocyte cultures (96-well) were washed with 1 volume of HBSS, lysed by addition of 25 ul ArrayPlate lysis buffer (HTG, Tucson, AZ), and 70 ul/well of Denaturation Oil, denatured by incubation at 95C for 10 min, and frozen at approximately -70C until analysis by nuclease protection assay (qNPA) (Roberts et al., 2007). For qNPA analysis, cell lysates were thawed at 50C for approximately 30 min, qNPA probes were added, and samples were incubated at 95C for 10 min to begin the detection process by denaturing the target RNA, dissociating the duplexes and secondary structure hybridization. At the conclusion of the hybridization period, S1 nuclease reagent was added to each sample to digest all nonprotected nucleotides at 50C for 60-90 min. […]"}
{"compound": "COC(=O)C=C(C)OP(=O)(OC)OC", "outcome": "inactive"}
{"compound": "OC(c1ccc(Cl)cc1)(c1cncnc1)c1ccccc1Cl", "note": "(centres undefined)", "outcome": "inactive"}
{"compound": "COP(=S)(OC)Oc1nc(Cl)c(Cl)cc1Cl", "outcome": "inactive"}
{"compound": "CNC(=O)ON=CC(C)(C)SC", "outcome": "inactive"}
{"compound": "CCCN(CCC)c1c([N+](=O)[O-])cc(S(N)(=O)=O)cc1[N+](=O)[O-]", "outcome": "inactive"}
{"compound": "COc1nc(NC(C)C)nc(NC(C)C)n1", "outcome": "inactive"}
{"compound": "C#CCOS(=O)OC1CCCCC1Oc1ccc(C(C)(C)C)cc1", "note": "(centres undefined)", "outcome": "inactive"}
{"compound": "C=CCC1=C(C)C(OC(=O)C2C(C=C(C)C)C2(C)C)CC1=O", "note": "(centres undefined)", "outcome": "inactive"}
{"compound": "CNC(=S)S", "outcome": "inactive"}
{"compound": "O=C(O)COc1nc(Cl)c(Cl)cc1Cl", "outcome": "inactive"}
{"compound": "COc1nc(C)nc(NC(=O)NS(=O)(=O)c2ccccc2Cl)n1", "outcome": "inactive"}
{"compound": "CCCCOC(=O)c1ccccc1C(=O)OCCCC", "outcome": "inactive"}
{"compound": "CCNc1nc(Cl)nc(NCC)n1", "outcome": "inactive"}
{"compound": "COc1nc(C)nc(NC(=O)NS(=O)(=O)c2ccccc2CCC(F)(F)F)n1", "outcome": "inactive"}
{"compound": "CC(C)C1(C)N=C(c2nc3ccccc3cc2C(=O)O)NC1=O", "note": "(centres undefined)", "outcome": "inactive"}
{"compound": "COc1cnc(OC)n2nc(NS(=O)(=O)c3c(OCC(F)F)cccc3C(F)(F)F)nc12", "outcome": "inactive"}
{"compound": "Fc1ccc(Oc2ccnc3cc(Cl)cc(Cl)c23)cc1", "outcome": "inactive"}
{"compound": "COC(=O)c1ccccc1C(=O)OC", "outcome": "inactive"}
{"compound": "COC(=O)N(OC)c1ccccc1COc1ccn(-c2ccc(Cl)cc2)n1", "outcome": "inactive"}
{"compound": "Oc1ccccc1-c1ccccc1", "outcome": "inactive"}
{"compound": "CCOC(=O)C(Cl)Cc1cc(-n2nc(C)n(C(F)F)c2=O)c(F)cc1Cl", "note": "(centres undefined)", "outcome": "inactive"}
{"compound": "O=C(O)c1nc(Cl)ccc1Cl", "outcome": "inactive"}
{"compound": "CCCCC(CC)COC(=O)c1ccccc1C(=O)OCC(CC)CCCC", "note": "(centres undefined)", "outcome": "inactive"}
{"compound": "Cc1cc(Cl)ccc1OCC(=O)O", "outcome": "inactive"}
